Hit rate of the full screen: of about 21,000 compounds, fewer than 10 showed an effect of 50% or more. Not all results are given here. Results with a measured potency or affinity are listed apart.

The assay relates to Acinetobacter baumannii. Particulars: Concentration 32 ug.mL-1; ASSAY_TEST Inhibition of Bacterial Growth; detection method Absorption (OD600); MEDIA CAMHB; plate type 384well; NBS; CORNING #3640; time 18 hr.
Turning to `COc1ccc2c(c1)CCC(=Cc1cccnc1Br)C2=O`, the Inhibition is -2.26%.

The values above are taken from ChEMBL document CHEMBL4513147, “CO-ADD screening of Armstrong State University (GA, USA) compounds”.
